Assay outcomes: PubChem, several laboratories
The list is not random: actives were taken first. Their share in the collection is about 9.6%.
HCT116 bCat-KO: beta-catenin-lacking colon tumor cell growth suppression; AID 818; HCT116 beta-catenin knockout viability, CellTiter-Glo, 60 h; stronger effect = lower value; viability, % at 10 µM; 140,000 compounds, 1.5% hits;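 active = viability at or under a set limit, the compound median less 4 SD, cut at about 6% in these data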;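 also: 0% = Hyamine 1622 control at 20 µM and 100% = untreated cell control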
PTEN del growth: suppresses growth of cells with PTEN deletion. viability, % at 10 µM. 140,000 compounds, 1.2% hits. HCT116 PTEN-null viability, CellTiter-Glo, 60 h; stronger effect = lower value;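 active = viability at or below a set limit, 4 SD under the median of all tested compounds, cut at about 3.7% in these data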;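 also: PTEN knockout HCT116 line with beta catenin targeted HCT116 as companion control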
Lmaj promast: Leishmania major promastigote growth inhibition | inhibition, % at 10 µM | Leishmania major promastigotes, resazurin fluorescence viability | 200,000 compounds, 9% hits | AID 1063; in the data active = inhibition above about 50%;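 also: promastigotes grown with compound for 44 hours at 28 °C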
Autophagy mod: autophagy modulation, high-content screen; MEF GFP-LC3 puncta imaging; test concentration mostly 10 µM; calls only at 10 µM (by protocol); 190,000 compounds, 0.98% hits;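 active = percentage of spot-positive cells more than 3 SD above its plate mean, without a fluorescence outlier flag or 80% toxicity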;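 also: spot-positive cell cutoff set from DMSO-treated cells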
INS promoter inh: TRM-6 insulin promoter activity inhibition; inhibition, % at 2 µM; 130,000 compounds, 0.9% hits; TRM-6 cells (human fetal islet line), insulin promoter-eGFP reporter, imaging; reporter expression induced with tamoxifen;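 active = inhibition above the mean plus 3 SD, with well images judged a real hit on visual review, cut at about 60% in these data, passing the limit was not always enough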
Insulin prom up: MIN6 insulin promoter up-regulation | MIN6 insulin promoter-GFP reporter, high-content imaging; stronger effect = higher value | 190,000 compounds, 0.3% hits | z-score at 5 µM;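 active = z-score above 3 at 5 µM with at least 500 cells counted in the well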
Lmaj promast 1uM: inhibitors of Leishmania major promastigote growth, repeat at 1 uM | 1,100 compounds, 13% hits | L. major promastigote growth, resazurin fluorescence, 48 h | shares compounds with Lmaj promast | inhibition, % at 1 µM;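 active = inhibition above about 50% in both repeat tests, limit read from the data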
The depositor's hits bear a star.

What do the screens show for `CCOC(=O)c1ccc(NC(=S)Nc2ccc(C)cc2)cc1`?
Lmaj promast: -7; Autophagy mod: inactive; Insulin prom up: -0.56

How did CC(C)CCN(C)c1ccc(/C=N/n2cnnc2)cc1 do in these assays?
HCT116 bCat-KO: 100; PTEN del growth: 95; Lmaj promast: 82*; Autophagy mod: inactive; INS promoter inh: 0; Insulin prom up: -0.89; Lmaj promast 1uM: -1

What do the screens show for `CCOC(=O)c1c(-c2ccc(F)cc2)csc1NC(=O)CCN1CCOCC1`?
HCT116 bCat-KO: 73; PTEN del growth: 71; Lmaj promast: 93*; Autophagy mod: inactive; Insulin prom up: -0.19; Lmaj promast 1uM: 77*

How did COC(=O)C(=C/C(C)=C/c1cccs1)C(=O)OC do in these assays?
Lmaj promast: 62*; Autophagy mod: inactive; INS promoter inh: 33; Insulin prom up: -0.45; Lmaj promast 1uM: 21

Results for COC(=O)c1ccc(CSc2nnnn2Cc2ccccc2)cc1 ?
HCT116 bCat-KO: 88; PTEN del growth: 96; Lmaj promast: 97*; Autophagy mod: inactive; INS promoter inh: -37; Insulin prom up: 0.78; Lmaj promast 1uM: -15

How did COCCNC(=O)C(=O)NCC1OCCN1S(=O)(=O)c1ccc2c(c1)OCCO2 (configuration not stated) do in these assays?
Insulin prom up: -1.2

How did Cc1cc(-n2c(C)cc(C(=O)CSc3nc(N)cc(=O)[nH]3)c2C)no1 do in these assays?
Insulin prom up: -2.1

What do the screens show for `CC(C)C[C@H](NC(=O)OC(C)(C)C)C(=O)N/N=C/C1=Cc2ccccc2OC1C` (some centres not stated)?
HCT116 bCat-KO: 58; PTEN del growth: 50; Lmaj promast: 98*; Autophagy mod: inactive; INS promoter inh: 40; Lmaj promast 1uM: -4

How did Cc1cc(NC(=O)COn2nnc3ccc(S(C)(=O)=O)cc32)ccc1Br do in these assays?
Insulin prom up: 0.05

Results for COC(C[C@H](O)CC(=O)[C@H](C)OCc1ccccc1)OC ?
Insulin prom up: 0.33

Results for CCOC(=O)c1nnn(-c2nonc2-n2cccc2)c1CCl ?
HCT116 bCat-KO: 85; PTEN del growth: 85; Lmaj promast: 100*; Autophagy mod: inactive; INS promoter inh: 19; Insulin prom up: 0.54; Lmaj promast 1uM: 57*

Results for Cc1nc2ccc(Cl)cc2c(-c2ccccc2F)c1CC(=O)O ?
HCT116 bCat-KO: 91; PTEN del growth: 99; Lmaj promast: 62*; Autophagy mod: inactive; INS promoter inh: -9; Insulin prom up: 0.06; Lmaj promast 1uM: -13

Results for Cc1cc(C)c(S(=O)(=O)c2c(C)cccc2C)c(OCC(C)C)n1 ?
HCT116 bCat-KO: 24; PTEN del growth: 37; Lmaj promast: 96*; Autophagy mod: inactive; Insulin prom up: -0.01; Lmaj promast 1uM: inconclusive

Results for O=C(Nc1ccc(Cl)cc1)Nc1ccc2c(c1)N1CCN=C1S2 ?
HCT116 bCat-KO: 25; PTEN del growth: 27; Lmaj promast: 100*; Autophagy mod: inactive; INS promoter inh: 36; Insulin prom up: -0.52; Lmaj promast 1uM: 1

What do the screens show for `CCC(=NCc1ccc(Cl)c(Cl)c1)c1nc(-c2ccco2)oc1O`?
HCT116 bCat-KO: 83; PTEN del growth: 71; Lmaj promast: 25; Autophagy mod: inactive; INS promoter inh: -36; Insulin prom up: -1.3

How did C=CCNC(=O)CCCOc1cc(C)ccc1C do in these assays?
HCT116 bCat-KO: 105; PTEN del growth: 99; Lmaj promast: -1; Autophagy mod: inactive; INS promoter inh: -123

What do the screens show for `CC(C)CCC(C)N=Cc1c(O)n(Cc2ccccc2)c(=O)c2ccccc12` (configuration not stated)?
HCT116 bCat-KO: 69; PTEN del growth: 60; Lmaj promast: 62*; Autophagy mod: inactive; INS promoter inh: 46; Insulin prom up: -0.02; Lmaj promast 1uM: -2

What do the screens show for `O=c1oc2ccccc2nc1/C=C(O)/C=C/c1ccc(F)cc1`?
HCT116 bCat-KO: 71; PTEN del growth: 73; Lmaj promast: 61*; Autophagy mod: inactive; INS promoter inh: -14; Insulin prom up: 1.9

What do the screens show for `CCN(CC)S(=O)(=O)c1ccc(C(=O)OCC(=O)Nc2sc3c(c2C#N)CCCCC3)cc1`?
HCT116 bCat-KO: 81; PTEN del growth: 87; Lmaj promast: -10; Autophagy mod: inactive; INS promoter inh: 19; Insulin prom up: 0.18

How did S=C(NCCc1ccccc1)NC1CCC(NC(=S)NCCc2ccccc2)CC1 (configuration not stated) do in these assays?
Lmaj promast: -5; Autophagy mod: inactive; INS promoter inh: 5

How did CC(C)Cc1nc2ccccc2n1CCc1ccccc1 do in these assays?
HCT116 bCat-KO: 80; PTEN del growth: 77; Lmaj promast: 56*; Autophagy mod: inactive; INS promoter inh: 0; Insulin prom up: -0.42; Lmaj promast 1uM: 7

What do the screens show for `O=c1ccc(NS(=O)(=O)c2ccccc2Cl)cn1Cc1ccc(Cl)c(Cl)c1`?
Lmaj promast: -4; Autophagy mod: inactive; Insulin prom up: -0.23

What do the screens show for `COc1ccc(-c2cnc(N)nc2-c2ccc(OC)cc2O)cc1`?
HCT116 bCat-KO: 77; PTEN del growth: 77; Lmaj promast: 8; Autophagy mod: inactive; INS promoter inh: 0; Insulin prom up: -0.91

How did Cc1sc(N)c(C#N)c1C do in these assays?
HCT116 bCat-KO: 96; PTEN del growth: 98; Lmaj promast: 51*; Autophagy mod: inactive; INS promoter inh: -4; Insulin prom up: 0; Lmaj promast 1uM: -19

What do the screens show for `CCN(CC)S(=O)(=O)c1ccc(NC(=O)c2ccc(CN3CCOCC3)cc2)cc1`?
HCT116 bCat-KO: 15; PTEN del growth: 25; Lmaj promast: 6; Autophagy mod: inactive; INS promoter inh: -281; Insulin prom up: -0.95

What do the screens show for `CCn1c(SCC(=O)N2CCOCC2)nc2oc3c(Cl)cc(Cl)cc3c(=O)c2c1=O`?
HCT116 bCat-KO: 11; PTEN del growth: 13; Lmaj promast: 72*; Autophagy mod: inactive; Lmaj promast 1uM: 8

What do the screens show for `Cn1cccc1Cc1nnc(SCC(=O)Nc2ccc(F)cc2)n1CCc1ccccc1`?
HCT116 bCat-KO: 78; PTEN del growth: 61; Lmaj promast: 56*; Autophagy mod: inactive; Insulin prom up: -0.36; Lmaj promast 1uM: -9
